ELG1 genotoxic: qHTS screen for small molecules that induce genotoxicity in human embryonic kidney (HEK293T) cells expressing luciferase-tagged ELG1; HEK293T ELG1-luciferase reporter, luminescence, 16 h; Potency, µM (top dose mostly 46 µM), without a hit: at the top dose activity change, positive = activation, actives largely listed as activators; 330,000 tested, 1.3% active; note: % of control where 0% means no effect; nearly all actives have a fitted effect of over 60% in size
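ELG1-luciferase HEK293T cells, 2,000/well; compound pinned in; 16 hr, 37 °C, 5% CO2; ONE-Glo, 30 min RT; luminescence on CCD imager.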
SMN2 splice up: qHTS Assay for Enhancers of SMN2 Splice Variant Expression. 210,000 tested, 2.8% active. Potency, µM (top dose mostly 46.1 µM), for the others: at the top dose activity change, positive = activation, usual class: activators. HEK293 SMN2-luciferase splicing reporter, luminescence, 30-36 h. AID 1458, 2008; note: % of control where 0% means no effect; nearly all actives have a fitted effect of over 55% in size
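HEK293 cells carry an SMN2 minigene-luciferase reporter in which exon 7 inclusion puts luciferase in frame. Cells were seeded at 2000 cells/well, attached for 10-12 hours, then exposed to compounds for 30-36 hours at 37C before ONE-Glo luminescence.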
NPC1 promoter act: qHTS Assay for NPC1 Promoter Activators | Huh7 NPC1 promoter luciferase reporter, 24 h | Potency, µM (doses to about 9.22 µM), inactives show top-dose activation, actives largely listed as activators | 320,000 tested, 2.4% active; note: % of control where 0% means no effect; nearly all actives have a fitted effect of over 60% in size
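Stable NPC1-promoter luciferase Huh7 line; cpd (DMSO) 24 h, 37 °C, 5% CO2; Amplite luciferase reagent 10 min RT; luminescence readout. qHTS format.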
Rab9 prom act: qHTS Assay for Rab9 Promoter Activators; Huh7 Rab9 promoter-luciferase reporter, luminescence, 24 h; Potency, µM (series often up to 9.22 µM), for the others: top-dose activation, negative = inhibition, hits mostly activators; 320,000 tested, 2.8% active; note: % of control where 0% means no effect; nearly all actives have a fitted effect of over 60% in size
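Promoter activation is measured as luciferase luminescence in Huh7 cells stably transfected with a Rab9 promoter–luciferase construct, following 24 h compound exposure at 37 °C and 10 min reagent incubation at ambient temperature.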
Luc counter: Counterscreen for Luciferase (Kinase-Glo TM) Inhibition; 200,000 tested, 0.28% active; Potency, µM (titrated, usually from 38.3 µM), without a hit: top-dose activity change, negative = inhibition, most hits filed as inhibitors; Kinase-Glo luciferase, ATP luminescence, 8 min; Luciferin 4-monooxygenase (Photuris pensylvanica), Q27757; AID 1379, 2008; note: % is set by controls: 0 for no effect and ±100 for the full control effect; nearly all actives have a fitted effect of over 60% in size
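Compound is pinned into ATP-containing buffer (10 uM ATP, imidazole pH 7.2, 7 mM MgCl2). Kinase-Glo luciferase reagent is then added. Light output is recorded following an 8-min room-temperature incubation.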
FLuc counter: qHTS profiling assay for firefly luciferase inhibitor/activator using purifed enzyme and Km concentrations of substrates (counterscreen for miR-21 project) | purified FLuc, Km substrates, luminescence inhibition | Potency, µM (titrated, usually from 57.5 µM), for inactives: at the highest dose activity change, negative = inhibition, actives largely listed as inhibitors | 360,000 tested, 6.9% active;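 note: plate controls were vehicle for no effect and reference inhibitor for full effect; nearly all actives have a fitted effect of over 55% in size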
Target sequence (P08659 whole entry, looked up): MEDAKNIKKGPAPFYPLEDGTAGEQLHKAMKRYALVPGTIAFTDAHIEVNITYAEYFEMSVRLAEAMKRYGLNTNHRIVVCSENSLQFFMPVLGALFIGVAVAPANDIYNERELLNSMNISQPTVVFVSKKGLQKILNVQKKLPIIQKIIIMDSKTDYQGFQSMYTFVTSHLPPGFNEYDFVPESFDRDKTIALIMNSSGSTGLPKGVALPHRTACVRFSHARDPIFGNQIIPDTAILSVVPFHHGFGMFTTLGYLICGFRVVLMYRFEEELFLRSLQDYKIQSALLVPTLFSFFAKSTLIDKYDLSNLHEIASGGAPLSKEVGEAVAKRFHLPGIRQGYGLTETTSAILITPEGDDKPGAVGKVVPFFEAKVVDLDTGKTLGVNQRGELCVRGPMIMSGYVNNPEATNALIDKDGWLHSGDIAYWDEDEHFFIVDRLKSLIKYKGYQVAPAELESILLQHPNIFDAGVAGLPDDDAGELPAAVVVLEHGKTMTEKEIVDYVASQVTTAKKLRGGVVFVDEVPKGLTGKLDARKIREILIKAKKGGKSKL
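Biochemical qHTS of compounds, final roughly 60 µM downward over six points, against 10 nM purified firefly luciferase using Km concentrations of substrates (10 uM D-luciferin, 10 uM ATP) in Tris acetate pH 7.5 buffer; luminescence output.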
The depositor's hits bear a star; ? = inconclusive; / = not tested or not shown; [ ] = dose if it differs, or a comment. In the library only some 7.3% were active in any assay of this set; here they are far more common. Calls come from the whole dose curve; as a rule, active = well fitted curve in the direction sought with a large enough effect; inconclusive = small, poorly fitted or top-dose-only effect, or another doubt; inactive = no such curve, though single readings can be large; an effect the other way counts as inactive or inconclusive. Potency is the fitted concentration of half-maximal effect.

SMILES | ELG1 genotoxic | SMN2 splice up | NPC1 promoter act | Rab9 prom act | Luc counter | FLuc counter
O=C(COc1ccccc1)Nc1cccc(-c2ccc(N3CCOCC3)nn2)c1 | 2.31µM* | / | 1.78µM* | 1.26µM* | / | 1.9µM*
CNC(=O)c1ccc(Nc2nnc(C)c3ccccc23)cc1 | 3.2% | -8.5% | 0.3% | -1.6% | 2.9% | -2.3%
O=S1(=O)CCN(Cc2csc(-c3cccs3)n2)CC1 | ? | / | 1.26µM* | 1.78µM* | / | 19µM*
O=C(c1cc(-c2ccccc2)on1)N1CCN(Cc2ccc3c(c2)OCO3)CC1 | -4.9% | -16.4% | -2.1% | -0.7% | -2.0% | -11.9%
ClC1(Cl)CC1CSc1nc2ccccc2[nH]1 (stereo not drawn) | 17.4% | ? | ? | ? | -1.9% | 16.9µM*
COc1cccc(N=Nc2ccc3cccnc3c2O)c1 | 16.4µM* | / | 19.9% | 11.1% | / | 8.49µM*
Cc1ccc(OCc2nc(-c3ccccn3)no2)cc1 | 3.66µM* | 8.91µM* | 1.12µM* | 1.41µM* | 8.0% | 4.78µM*
O=C(/C=C/c1ccccc1Cl)NCc1ccccc1 | 14.0% | 15.9% | 2.6% | 29.5% | -1.6% | ?
CCCCNC(=O)C1CC(c2cccc([N+](=O)[O-])c2)=NO1 (stereo not drawn) | ? | ? | 2.82µM* | 2.82µM* | -4.2% | 10.7µM*
COc1cccc(NC(=O)c2ccc(CNS(=O)(=O)c3ccc4c(c3)C(C)(C)C(=O)N4C)cc2)c1 | / | / | / | / | / | -4.2%
O=C(O)c1ccc2nc(-c3ccccc3)sc2c1 | ? | 0.1µM* | -27.2% | -28.2% | -9.0% | 2.39µM*
O=C(Sc1cccc2cccnc12)c1ccccc1Br | 14.0% | / | -33.0% | -23.3% | / | 23.9µM*
CCOc1ccc2c(c1)S/C(=C\c1cccs1)C(=O)N2 | ? | / | ? | ? | / | 9.53µM*
CCOC(=O)c1cc2c(=O)[nH]ccc2nc1C(F)(F)F | 1.9% | / | -5.5% | -2.4% | / | 5.0%
CCN(CC)c1ccc(NC(=S)NC(=O)c2cccs2)cc1 | 7.9% | / | ? | 0.562µM* | 3.3% | 15.1µM*
O=[N+]([O-])c1ccc(Oc2cnc3ccccc3n2)cc1 | -5.4% | 5.6% | 11.6% | ? | -0.7% | -8.4%
COc1ccc(CN2CCNC(=O)C2CC(=O)NC2CC(C)(C)CC(C)(C)C2)cc1OC (stereo not drawn) | 3.7% | / | 0.0% | -1.5% | / | 5.5%
CC(=O)Nc1cccc(NC(=O)Nc2cccc3ccccc23)c1 | -2.3% | / | -2.9% | 0.7% | / | -8.7%
O=C(N/N=C/c1cc(Cl)c(O)c(Cl)c1)c1cc2c(ccc3ccccc32)o1 | -6.5% | / | 9.7% | 12.3% | / | 2.13µM*
O=C(N/N=C/c1cc(Br)cs1)c1ccc2c(c1)OCCO2 | 15.2% | / | 2.8% | ? | / | 1.35µM*
Cn1ncc(Br)c1C(=O)N/N=C/c1ccc(OS(=O)(=O)c2ccccc2)cc1 | 6.2% | 1.7% | 2.9% | -0.5% | -1.4% | 1.4%
NC(=O)c1cc([N+](=O)[O-])ccc1NCc1cccc([N+](=O)[O-])c1 | 7.0% | / | -2.2% | -1.9% | / | -0.1%
Cc1ccc(C(=O)Nc2ccc(-c3nc4ccccc4s3)cc2C)cc1C | / | 28.1% | / | / | / | ?
COC(=O)[C@@H]1[C@@H](C)N(Cc2ccccc2)C(=O)N[C@H]1c1ccccc1 | / | 4.5%[9.22 µM] | / | / | -10.7%[7.66 µM] | /
CCN(CC)c1ccc(Nc2nc(-c3cccnc3)cs2)cc1 | 11.4% | / | 2.82µM* | 3.16µM* | / | 10.7µM*
SMILES | ELG1 genotoxic | SMN2 splice up | NPC1 promoter act | Rab9 prom act | Luc counter | FLuc counter
C/C(=N\NC(=O)c1cccc(O)c1)c1cccc(NC(=O)c2ccc(F)cc2)c1 | 2.5% | / | ? | 13.8% | / | 1.9µM*
O=C(Nc1ccc(-c2nc3ccccc3o2)c(O)c1)c1cc(Cl)ccc1Cl | / | 4.8% | / | / | / | ?
COc1ccc(CNC(=O)c2ccc(NC(=O)N3CCSc4ncccc43)cc2)cc1OC | / | / | / | / | / | -1.1%
C/C(=N\Nc1nccnc1Cl)c1ccc(O)c(C)c1 | ? | / | ? | ? | / | 10.7µM*
COc1ccccc1/C=C/C(=O)OCC(=O)Nc1ccc2c(c1)OCO2 | 0.3% | / | / | / | / | /
O=C(O)/C=C\C(=O)Nc1ccc(OC(F)F)cc1 | 0.7% | 0.9% | -2.2% | -5.9% | -2.6% | ?
CCC(=O)O[C@@]1(C(=O)SCF)[C@@H](C)C[C@H]2[C@@H]3C[C@@H](F)C4=CC(=O)C=C[C@@]4(C)[C@]3(F)[C@@H](O)C[C@]21C | / | -7.1%[20.6 µM] | / | / | -1.1%[17.1 µM] | /
CCCN1Cc2cccc(C(=O)Nc3ccc4c(c3)OCCO4)c2C1=O | 4.5% | -0.8% | -3.1% | 9.7% | -7.3% | 15.1µM*
Cn1ccnc1SCC(=O)c1c[nH]c2ccccc12 | 10.3µM* | 17.8µM* | 3.98µM* | 3.55µM* | -22.9% | 19µM*
COC(=O)c1ccc2c(=O)n(NC(=O)C(c3ccccc3)c3ccccc3)c(=S)[nH]c2c1 | -8.7% | -17.5% | 1.5% | -3.3% | 19.4% | -16.3%
COc1cc2[nH]c3c(N4CCN(c5ccccn5)CC4)ncnc3c2cc1OC | -5.3% | -39.4% | -12.9% | 5.0% | 1.4% | 13.5µM*
c1cncc(CSc2ccc(-c3cccnc3)nn2)c1 | 3.0% | 11.1% | 0.2% | -1.8% | -1.1% | -8.7%
CC(=O)CCc1oc2ccccc2c1-c1ccccc1 | -0.1% | / | -4.8% | -5.9% | / | -5.0%
O=C(NC(=S)Nc1ccc(Cl)cn1)c1cccs1 | ? | 12.6µM* | ? | 5.62µM* | -1.2% | 3.01µM*
CC(C)(CC(=O)O)Cc1nc(-c2ccc(Cl)cc2)no1 | ? | 6.5% | 16.4% | 3.2% | -2.8% | 26.9µM*
